A short description of assay [1]: qHTS assay to identify small molecule antagonists of the peroxisome proliferator-activated receptor delta (PPARd) signaling pathway - cell viability counter screen (AID 743213; active = well fitted curve in the direction sought with a large enough effect in the repeat runs; an effect the other way counts as inactive or inconclusive; also: nearly all actives have a fitted effect of over 50% in size). The gist of the method: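 In this counter screen, HEK293H cells carrying a UAS-beta-lactamase reporter are co-treated with test compounds and 300 nM L165041 (final) for 17 h at 37 C; cell viability is quantified by CellTiter-Glo luminescence.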

Assay [2] is described as follows: qHTS assay to identify small molecule agonists of the farnesoid-X-receptor (FXR) signaling pathway - cell viability counter screen (AID 743218; active = well fitted curve in the direction sought with a large enough effect in the repeat runs; an effect the other way counts as inactive or inconclusive; also: nearly all actives have a fitted effect of over 45% in size). The gist of the method:
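Cytotoxicity counter-screen run in parallel, same wells: FXR-UAS-bla HEK 293T cells dosed 16 h at 37 C, viability read by CellTiter-Glo luminescence after 30 min at room temperature.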

A short description of assay [3]: qHTS assay to identify small molecule antagonists of the farnesoid-X-receptor (FXR) signaling pathway - cell viability counter screen (AID 743221; active = well fitted cell-killing curve with a large enough effect in the repeat runs, not every such curve was filed as active; also: nearly all actives have a fitted effect of over 50% in size). An outline of the steps:
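CellTiter-Glo, 30 min RT, luminescence; same wells as the LiveBLAzer FRET read. Cells: FXR-UAS-bla HEK 293T. Treatment: compound with chenodeoxycholic acid 50 uM final, 16 h at 37 C.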

In assay [4] the target is Vitamin D3 receptor (Homo sapiens) (UniProt P11473). Briefly: qHTS assay to identify small molecule agonists of the vitamin D receptor (VDR) signaling pathway (AID 743222). An outline of the steps: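 Quantitative HTS agonist-mode screen: compounds in DMSO were pin-transferred onto VDR-bla cells and incubated 16 h at 37C, 5% CO2. Reporter activity was detected with LiveBLAzer B/G FRET substrate after 2 h at room temperature.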
Sequence of Vitamin D3 receptor (Homo sapiens) (P11473 whole entry, looked up): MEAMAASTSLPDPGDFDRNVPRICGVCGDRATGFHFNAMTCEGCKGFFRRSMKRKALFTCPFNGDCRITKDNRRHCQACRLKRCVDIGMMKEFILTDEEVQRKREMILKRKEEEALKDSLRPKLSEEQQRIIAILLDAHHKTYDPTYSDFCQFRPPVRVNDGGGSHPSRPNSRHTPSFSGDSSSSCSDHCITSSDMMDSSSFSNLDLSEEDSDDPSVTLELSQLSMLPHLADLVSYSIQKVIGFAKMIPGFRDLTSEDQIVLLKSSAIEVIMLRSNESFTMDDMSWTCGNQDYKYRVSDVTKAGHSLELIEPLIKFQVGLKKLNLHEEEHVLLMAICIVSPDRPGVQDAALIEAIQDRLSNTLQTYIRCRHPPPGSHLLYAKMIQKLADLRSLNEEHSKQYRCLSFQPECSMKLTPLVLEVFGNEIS

Assay [5] is described as follows: qHTS assay to identify small molecule agonists of the vitamin D receptor (VDR) signaling pathway - cell viability counter screen (AID 743224; active = well fitted curve in the direction sought with a large enough effect in the repeat runs; an effect the other way counts as inactive or inconclusive; also: series mostly up to about 63 µM; nearly all actives have a fitted effect of over 50% in size). An outline of the steps:
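Viability is measured in the same wells as the VDR-bla reporter assay: after 16 h compound treatment and 2 h substrate loading, CellTiter-Glo is added and luminescence read 30 min later.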

The nature of assay [6]: qHTS assay to identify small molecule antagonists of the vitamin D receptor (VDR) signaling pathway - cell viability counter screen (AID 743225; active = well fitted curve in the direction sought with a large enough effect in the repeat runs; an effect the other way counts as inactive or inconclusive; also: nearly all actives have a fitted effect of over 50% in size). The gist of the method: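 Cytotoxicity toward the VDR-bla HEK 293T line was scored by ATP-based CellTiter-Glo luminescence, read in the wells already used for the beta-lactamase readout after 16 h compound treatment under 3 nM 1-alpha,25-dihydroxyvitamin D3 stimulation.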

Assay [7] is described as follows: qHTS assay to identify small molecule agonists of the NFkB signaling pathway (AID 1159509; active = well fitted curve in the direction sought with a large enough effect in the signal ratio in the repeat runs, not every such curve was filed as active; the % refers to the signal ratio; also: series mostly up to about 61 µM). An outline of the steps:
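ME-180 NFkB-bla, 2,000 cells/well, overnight plating; cpd pinned in DMSO, 5 h 37 C; B/G FRET substrate 1.5 h RT; ex 405, em 460/530 nm.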

Assay [8] can be described thus: qHTS assay to identify small molecule agonists of the NFkB signaling pathway - cell viability counter screen (AID 1159515). Also: series mostly up to about 61 µM; nearly all actives have a fitted effect of over 55% in size. The gist of the method:
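Multiplexed viability readout: after the 5 hr compound exposure and 1.5 hr FRET substrate step, CellTiter-Glo reagent went into the same NFkB-bla ME-180 wells; ATP luminescence was measured after 30 min at room temperature.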

Assay [9] can be described thus: qHTS assay to identify small molecule agonists of the endoplasmic reticulum stress response signaling pathway (AID 1159516; active = well fitted activation curve with a large enough effect in the signal ratio in the repeat runs, not every such curve was filed as active; the % refers to the signal ratio). The gist of the method:
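Tox21 10K library screened in quantitative HTS format on ESRE-bla HeLa cells, a beta-lactamase reporter under ER stress response element control; 5 hr treatment, FRET read.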

Assay [10] is described as follows: qHTS assay to identify small molecule agonists of the endoplasmic reticulum stress response signaling pathway - cell viability counter screen (AID 1159517). An outline of the steps: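 ESRE-bla HeLa cells, 1,500 per well, seeded overnight then treated with compounds for 5 hr at 37 C. After the beta-lactamase read, viability in the same wells is measured by CellTiter-Glo luminescence after 30 min at room temperature.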

Assay [11] can be described thus: qHTS assay to identify small molecule antagonists of the retinoid-related orphan receptor gamma (ROR-gamma) signaling pathway - cell viability counter screen (AID 1159520; active = well fitted curve in the direction sought with a large enough effect in the repeat runs; an effect the other way counts as inactive or inconclusive; also: nearly all actives have a fitted effect of over 50% in size; also: potency is read from the fitted curve at half-maximal effect). An outline of the steps:
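Tet-on ROR gamma CHO cells were given compounds for 2 hr, then doxycycline hyclate at 1 uM final, and incubated 16 hr at 37 C. Viability was measured as ATP content by CellTiter-Glo luminescence.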

In assay [12] the target is Nuclear receptor ROR-gamma (Homo sapiens) (UniProt P51449). Briefly: qHTS assay to identify small molecule antagonists of the retinoid-related orphan receptor gamma (ROR-gamma) signaling pathway (AID 1159521; active = well fitted curve in the direction sought with a large enough effect in the repeat runs; an effect the other way counts as inactive or inconclusive; also: nearly all actives have a fitted effect of over 50% in size; also: potency is read from the fitted curve at half-maximal effect). An outline of the steps: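 Readout: ONE-Glo luciferase luminescence, 30 min at room temperature. System: Tet-on RORγ CHO, RORE-LUC. Sequence: compound 2 h, doxycycline 1 uM final, 16 h at 37 C.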

Assay [13] is described as follows: qHTS assay to identify small molecule agonists of the AP-1 signaling pathway - cell viability counter screen (AID 1159525). Also: nearly all actives have a fitted effect of over 55% in size. Also: potency is read from the fitted curve at half-maximal effect. The gist of the method: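 AP-1-bla ME-180 cells in Opti-MEM with 0.5% dialyzed FBS, compound exposure 5 h at 37 C in 15-point titration. Viability read in the same wells as ATP content by CellTiter-Glo luminescence, normalised to tetra-n-octylammonium bromide and DMSO controls.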

Assay [14] can be described thus: qHTS assay to identify small molecule agonists of the AP-1 signaling pathway (AID 1159526).
The target in assay [15] is Bile acid receptor (Homo sapiens) (UniProt Q96RI1). Nature of the assay: qHTS assay to identify small molecule agonists of the farnesoid-X-receptor (FXR) signaling pathway (AID 743220; active = well fitted activation curve with a large enough effect in the signal ratio in the repeat runs, not every such curve was filed as active; the % refers to the signal ratio). An outline of the steps:
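Beta-lactamase reporter under UAS control in GeneBLAzer FXR HEK 293T cells (5000/well) measured with LiveBLAzer FRET substrate after 2 h at room temperature. Compound exposure lasted 16 h at 37C.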

In assay [16] the target is Vitamin D3 receptor (Homo sapiens) (UniProt P11473). Nature of the assay: qHTS assay to identify small molecule antagonists of the vitamin D receptor (VDR) signaling pathway (AID 743223; active = well fitted inhibition curve with a large enough effect in the signal ratio in the repeat runs, not every such curve was filed as active; the % refers to the signal ratio). An outline of the steps:
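After VDR-bla cells are plated and left 4 h at 37C, DMSO-dissolved compounds and 3 nM (final) calcitriol agonist are added. Incubation continues 16 h at 37C; FRET beta-lactamase substrate then develops 2 h at room temperature.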

Assay [17] addresses Peroxisome proliferator-activated receptor delta (Homo sapiens) (UniProt Q03181). Nature of the assay: qHTS assay to identify small molecule agonists of the peroxisome proliferator-activated receptor delta (PPARd) signaling pathway (AID 743212). The gist of the method:
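GeneBLAzer UAS-bla HEK293H cells carrying a PPARδ construct were exposed to compounds at 37 °C. Beta-lactamase activity was read by FRET fluorescence after 2 h at room temperature with LiveBLAzer B/G substrate.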

Assay [18] has the same target. Briefly: qHTS assay to identify small molecule antagonists of the peroxisome proliferator-activated receptor delta (PPARd) signaling pathway (AID 743215; active = well fitted inhibition curve with a large enough effect in the signal ratio in the repeat runs, not every such curve was filed as active; the % refers to the signal ratio;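 also: cells stimulated with agonist L165041 at 300 nM final during compound exposure; series mostly up to about 62 µM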). The gist of the method:
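Inhibition of L165041-driven (300 nM final) PPARd signaling is scored in HEK293H UAS-bla cells. Exposure lasts 17 h at 37 C; beta-lactamase activity is then read by FRET substrate fluorescence after 2 h at room temperature.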

The target in assay [19] is Bile acid receptor (Homo sapiens) (UniProt Q96RI1). Nature of the assay: qHTS assay to identify small molecule antagonists of the farnesoid-X-receptor (FXR) signaling pathway (AID 743217; active = well fitted inhibition curve with a large enough effect in the signal ratio in the repeat runs, not every such curve was filed as active; the % refers to the signal ratio). The gist of the method:
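Antagonist mode against 50 uM (final) chenodeoxycholic acid stimulation in FXR-bla HEK 293T cells, 16 h at 37 °C. Inhibition detected as reduced beta-lactamase activity via LiveBLAzer B/G FRET fluorescence after 2 h at room temperature.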

The target in assay [20] is Retinoic acid receptor RXR-alpha (Homo sapiens) (UniProt P19793). Nature of the assay: qHTS assay to identify small molecule agonists of the RXR signaling pathway (AID 1159527). Also: nearly all actives have a fitted effect of over 35% in size. The gist of the method:
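Reporter activation is measured as beta-lactamase activity via FRET substrate cleavage (emission 460/530 nm) in HEK 293T cells expressing an RXR-alpha-driven bla construct, following 16 hr compound exposure at 37 C.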

This note sets out measurements from PubChem BioAssay (Tox21).

Inconclusive results are not listed. Active and inactive are the calls of the source. Unless noted, calls follow the shape of the full dose curve.

Sequence of Bile acid receptor (Homo sapiens) (Q96RI1 whole entry, looked up): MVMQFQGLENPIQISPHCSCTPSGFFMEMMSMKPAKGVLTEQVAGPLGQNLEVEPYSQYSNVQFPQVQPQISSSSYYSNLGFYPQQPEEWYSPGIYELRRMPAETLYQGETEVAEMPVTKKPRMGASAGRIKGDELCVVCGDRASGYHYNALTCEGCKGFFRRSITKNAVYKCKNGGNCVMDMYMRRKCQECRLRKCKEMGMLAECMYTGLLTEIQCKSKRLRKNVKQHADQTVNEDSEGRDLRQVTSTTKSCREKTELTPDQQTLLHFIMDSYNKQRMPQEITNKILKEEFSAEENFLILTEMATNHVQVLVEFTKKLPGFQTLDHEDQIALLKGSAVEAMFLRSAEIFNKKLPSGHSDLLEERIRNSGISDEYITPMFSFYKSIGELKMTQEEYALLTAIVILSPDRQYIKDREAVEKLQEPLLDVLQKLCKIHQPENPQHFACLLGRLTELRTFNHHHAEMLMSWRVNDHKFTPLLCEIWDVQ
Sequence of Peroxisome proliferator-activated receptor delta (Homo sapiens) (Q03181 whole entry, looked up): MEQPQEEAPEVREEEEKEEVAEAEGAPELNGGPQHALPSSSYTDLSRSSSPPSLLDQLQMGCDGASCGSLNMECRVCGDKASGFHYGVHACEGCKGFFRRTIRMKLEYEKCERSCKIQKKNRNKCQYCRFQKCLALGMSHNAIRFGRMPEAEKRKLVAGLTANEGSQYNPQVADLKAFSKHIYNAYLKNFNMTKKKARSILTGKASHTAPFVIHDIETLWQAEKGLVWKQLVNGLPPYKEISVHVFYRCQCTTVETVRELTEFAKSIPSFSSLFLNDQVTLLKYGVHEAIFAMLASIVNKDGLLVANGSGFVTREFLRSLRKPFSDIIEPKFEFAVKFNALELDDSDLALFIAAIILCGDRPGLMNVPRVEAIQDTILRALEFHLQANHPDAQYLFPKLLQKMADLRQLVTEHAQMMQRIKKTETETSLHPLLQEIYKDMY
Sequence of Retinoic acid receptor RXR-alpha (Homo sapiens) (P19793 whole entry, looked up): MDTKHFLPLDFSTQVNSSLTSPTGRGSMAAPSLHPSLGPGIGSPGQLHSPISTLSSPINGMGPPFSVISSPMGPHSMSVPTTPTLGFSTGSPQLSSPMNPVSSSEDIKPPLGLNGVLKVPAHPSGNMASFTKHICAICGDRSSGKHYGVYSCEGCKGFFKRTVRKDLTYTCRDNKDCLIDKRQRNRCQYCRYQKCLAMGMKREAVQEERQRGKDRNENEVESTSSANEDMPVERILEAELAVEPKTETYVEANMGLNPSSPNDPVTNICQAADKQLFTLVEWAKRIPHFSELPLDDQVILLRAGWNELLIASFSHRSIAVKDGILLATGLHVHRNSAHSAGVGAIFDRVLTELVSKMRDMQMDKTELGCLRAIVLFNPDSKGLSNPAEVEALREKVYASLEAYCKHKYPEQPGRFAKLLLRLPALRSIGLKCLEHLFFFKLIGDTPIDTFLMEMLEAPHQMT

Consider `CC1(C)C(=O)NC(=O)NC1=O`, for which the call in [1], in [3], in assay [4], in assay [6], in assay [7] and in [8] was inactive. The call in assay [9] and in [14] was inactive. Also, the Potency entry in assay [2], in assay [5], in assay [10], in [11], in [12] and in assay [13] was “inactive” in each case.

On to `CCOP(=S)(OCC)Oc1ncn(-c2ccccc2)n1`, for which the molecule was called inactive in assay [1], in assay [15], in assay [3], in [4], in [16] and in assay [6]. For the same molecule, the molecule was classed as inactive in assay [7], in assay [8], in assay [9] and in [14]. Moreover, the Potency entry in [5], in assay [10], in assay [11], in [12] and in assay [13] was “inactive” each time.

Take `[As]#[In]`: the outcome in assay [1], in assay [3], in [6], in [7], in assay [8] and in assay [9] was inactive. In addition, the outcome in [14] was inactive. For the same molecule, the Potency entry in assay [10], in assay [11], in assay [12] and in assay [13] was “inactive” in each case.

Take `CC(C1CC1)C(O)(Cn1cncn1)c1ccc(Cl)cc1` (stereo not drawn): the result in [17], in assay [1], in assay [18], in assay [3], in [4] and in assay [6] was inactive. In addition, the result in [7], in assay [8], in assay [9] and in [14] was inactive. The Potency entry in assay [10], in assay [11], in [12] and in assay [13] was “inactive” throughout.

Consider `NC(=S)C(N)=S`, for which the molecule was called inactive in [1], in assay [18], in assay [15], in [3], in assay [4] and in assay [6]. Besides, the outcome in [7], in assay [8], in [9] and in assay [14] was inactive. Also, the Potency entry in assay [19], in assay [10], in [11], in assay [12] and in assay [13] was “inactive” each time.

As to `O=C1OC(CCN2CCCCC2)OC1(c1ccccc1)c1ccccc1` (stereo not drawn), the outcome in [1], in assay [3], in assay [4], in assay [16], in [6] and in assay [7] was inactive. Besides, the molecule was called inactive in assay [8] and in assay [9]. Further, the Potency entry in assay [5], in assay [10], in assay [11], in assay [12], in assay [13] and in assay [20] was “inactive” in each case.

Consider `C=C(C)[C@@H]1CC=C(C=O)CC1`, for which the molecule was called inactive in [17], in assay [1], in [15], in assay [3], in assay [4] and in assay [6]. In addition, the molecule was called inactive in assay [7], in assay [8], in assay [9] and in assay [14]. The Potency entry in [5], in assay [10], in assay [11], in assay [12] and in assay [13] was “inactive” each time.

Regarding `Nc1n[nH]c(N)n1`, the outcome in assay [1], in [18], in assay [15], in assay [3], in assay [4] and in [16] was inactive. The outcome in assay [6], in assay [7], in assay [8] and in [9] was inactive. For the same molecule, the Potency result in [5], in [10], in assay [11] and in assay [13] was “inactive” throughout. Also, the Potency in assay [12] was 15.6 µM (active).

Turning to `N#CC(CCc1ccc(Cl)cc1)(Cn1cncn1)c1ccccc1` (stereo not drawn), the molecule was called inactive in assay [18], in [15], in [3], in assay [4], in assay [7] and in assay [8]. In assay [9], the molecule was called inactive. Further, the Potency entry in assay [19], in [2] and in assay [10] was “inactive” each time. Besides, the Potency is 54.5 µM (active) in assay [11], 27.3 µM (active) in assay [12] and 54.9 µM (active) in [13].

On to `C=CC1CC=CCC1` (stereo not drawn), for which the outcome in assay [17], in [1], in [18], in assay [15], in assay [3] and in assay [4] was inactive. The molecule was classed as inactive in assay [7], in assay [8], in assay [9] and in assay [14]. For the same molecule, the Potency result in assay [19], in assay [2], in assay [5], in [10], in [11] and in [13] was “inactive” each time. The Potency result in assay [20] is “inactive”.
